Results: PubChem BioAssay (EPA / NIEHS)
Records with an inconclusive call do not appear. Active and inactive are the calls of the source. How the source made its calls, unless noted: active means hit-call score of the fitted dose curve at least 0.9, where 1 is the maximum; inconclusive means response in the unintended direction; inactive means score below 0.9.

Key:
[1] = Tanguay_ZF_120hpf_YSE_legacy: (Legacy) Oregon State University Tanguay Lab 120 Hour Post-fertilization zebrafish Assay for Yolk Sac Edema (AID 2283634);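 on AC50: actives raise the incidence of yolk sac edema above the DMSO baseline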
Outline: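 Presence or absence of yolk sac edema was recorded at 120 hpf in surviving larvae. These were wild-type Tropical 5D embryos, chorion removed at 4 hpf, held in static exposure at 28C from 6 hpf with 0.64% DMSO vehicle.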

[2] = Tanguay_ZF_120hpf_AXIS_legacy: (Legacy) Oregon State University Tanguay Lab 120 Hour Post-fertilization zebrafish Assay for Body Axis Malformation (AID 2283635);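 on AC50: potency for an increased fraction of larvae scored with body axis malformation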
Outline: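 Binary scoring of axis defects at 120 hpf under brightfield, fitted positive versus DMSO. Tropical 5D embryos, chorion removed by pronase at 4 hpf, were singly exposed in sealed, dark plates at 28C from 6 hpf; DMSO 0.64% final.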

[3] = Tanguay_ZF_120hpf_JAW_legacy: (Legacy) Oregon State University Tanguay Lab 120 Hour Post-fertilization zebrafish Assay for Jaw Malformation (AID 2283638);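 on AC50: active means more embryos with jaw malformation than DMSO controls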
Outline: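 Binary jaw-malformation call at 120 hpf by brightfield microscopy. Embryos (Tropical 5D strain, chorion removed at 4 hpf) were dosed statically at 6 hpf, one per well, at 28C with 0.64% DMSO. Embryos that died were not scored.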

[4] = Tanguay_ZF_120hpf_OTIC_legacy: (Legacy) Oregon State University Tanguay Lab 120 Hour Post-fertilization zebrafish Assay for Otic Vesicle Malformation (AID 2283639)
Outline: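 Statically exposed wild-type 5D zebrafish embryos, kept sealed and dark at 28C through 120 hours post fertilization, were examined by brightfield microscopy for otic vesicle defects. Responses were recorded as present or absent and analysed relative to DMSO.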

[5] = Tanguay_ZF_120hpf_PE_legacy: (Legacy) Oregon State University Tanguay Lab 120 Hour Post-fertilization zebrafish Assay for Pericardial Edema (AID 2283640);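 on AC50: potency for increased incidence of pericardial edema versus DMSO baseline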
Outline: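 Scoring was binary, by brightfield microscopy at 120 hpf, and skipped where mortality occurred. Wild-type embryos were kept under sealed, foil-covered static exposure at 28C in 0.64% (vol/vol) DMSO.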

[6] = Tanguay_ZF_120hpf_BRAI_legacy: (Legacy) Oregon State University Tanguay Lab 120 Hour Post-fertilization zebrafish Assay for Brain Malformation (AID 2283641)
Outline: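 Binary brightfield scoring of brain malformation at 120 hpf in Tropical 5D larvae held under static exposure at 28C (0.64% v/v DMSO), non-mortality endpoints skipped if dead. Positive control: 5uM trimethyltin chloride; fit versus DMSO.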

[7] = Tanguay_ZF_120hpf_CFIN_legacy: (Legacy) Oregon State University Tanguay Lab 120 Hour Post-fertilization zebrafish Assay for Caudal Fin Malformation (AID 2283649)
Outline: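 Binary brightfield scoring of caudal fin defects at 120 hpf after static, light-shielded exposure at 28C from 6 hpf. Tropical 5D embryos, chorion removed with pronase at 4 hpf, final DMSO 0.64%.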

[8] = Tanguay_ZF_120hpf_PIG_legacy: (Legacy) Oregon State University Tanguay Lab 120 Hour Post-fertilization zebrafish Assay for Pigmentation Malformation (AID 2283650)
Outline: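 Endpoint is incidence of abnormal pigmentation at 120 hpf in dechorionated 5D zebrafish exposed singly from 6 hpf at 28C, DMSO vehicle at 0.64%. Embryos dying by 24 or 120 hpf are excluded from scoring.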

[9] = Tanguay_ZF_120hpf_SWIM_legacy: (Legacy) Oregon State University Tanguay Lab 120 Hour Post-fertilization zebrafish Assay for Swim Bladder Malformation (AID 2283654);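 further: swim bladder malformation in each larva scored yes or no under brightfield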
Outline: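 Static waterborne exposure of single dechorionated Tropical 5D zebrafish embryos, 6–120 hpf, 28C, 0.64% DMSO final. Read-out: swim bladder malformation, present/absent, relative to DMSO negative control; trimethyltin chloride 5uM served as positive control.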

[10] = Tanguay_ZF_120hpf_NC_legacy: (Legacy) Oregon State University Tanguay Lab 120 Hour Post-fertilization zebrafish Assay for Notochord and Tail Malformation (AID 2283656)
Outline: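 Binary scoring of notochord distortion by brightfield microscopy; embryos dying were not scored. Wild-type Tropical 5D embryos, chorion removed, exposed singly and statically from 6 to 120 hpf, 28C, sealed, 0.64% DMSO.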

[11] = Tanguay_ZF_120hpf_SNOU_legacy: (Legacy) Oregon State University Tanguay Lab 120 Hour Post-fertilization zebrafish Assay for Snout Malformation (AID 2283637)
Outline: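 Dechorionated zebrafish, individually housed from 6 hpf in covered, sealed wells at 28C with 0.64% DMSO vehicle, were examined at 120 hpf for snout malformation. Responses were binary and analysed positive-direction relative to DMSO.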

[12] = Tanguay_ZF_120hpf_SOMI_legacy: (Legacy) Oregon State University Tanguay Lab 120 Hour Post-fertilization zebrafish Assay for Somite Malformation (AID 2283647)
Outline: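 Binary somite-defect scoring at 120 hpf, omitted for embryos that died, in wild-type (Tropical 5D) zebrafish with chorion removed by pronase at 4 hpf; static exposure began 6 hpf, single embryos per well, 28C, 0.64% DMSO; fitted positive versus DMSO.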

[13] = Tanguay_ZF_120hpf_CIRC_legacy: (Legacy) Oregon State University Tanguay Lab 120 Hour Post-fertilization zebrafish Assay for Circulatory Malformation (AID 2283651)
Outline: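 Embryos are dechorionated at 4 hpf, plated one per well at 6 hpf, then held under static exposure at 28C until 120 hpf. Malformations are recorded as binary calls; mortality excludes other endpoints.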

[14] = Tanguay_ZF_120hpf_TRUN_legacy: (Legacy) Oregon State University Tanguay Lab 120 Hour Post-fertilization zebrafish Assay for Truncated Body (AID 2283655)
Outline: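 Binary presence/absence of truncated body is recorded at 120 hpf by brightfield, with non-mortality endpoints skipped after death. Exposure is static from 6 hpf in sealed dark plates at 28C, using dechorionated wild-type zebrafish, 0.64% DMSO.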

[15] = Tanguay_ZF_120hpf_EYE_legacy: (Legacy) Oregon State University Tanguay Lab 120 Hour Post-fertilization zebrafish Assay for Eye Malformation (AID 2283636);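 further: binary presence or absence of eye malformation scored by brightfield in 120 hpf larvae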
Outline: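 Static waterborne exposure of dechorionated zebrafish embryos (strain Tropical 5D), 6 to 120 hpf, sealed plates at 28C, 0.64% DMSO vehicle. Eye malformation is scored as a binary endpoint, with gain of signal analysed relative to DMSO.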

[16] = Tanguay_ZF_120hpf_PFIN_legacy: (Legacy) Oregon State University Tanguay Lab 120 Hour Post-fertilization zebrafish Assay for Pectoral Fin Malformation (AID 2283648);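 further: each larva judged yes or no for fin defect by brightfield with dead larvae skipped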
Outline: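 Scoring of pectoral fin malformation was binary, made at 120 hpf on larvae exposed statically from 6 hpf after enzymatic chorion removal. Activity was fitted upward relative to DMSO controls at 0.64% (vol/vol).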

[17] = read-out: solute carrier (SLC22A6), SLC22A6 (gene 9356); assay: LTEA_HepaRG_SLC22A6: Life Technologies and Expression Analysis (LTEA) Assay for solute carrier (SLC22A6) using HepaRG (AID 2283653; active means hit-call score of the fitted dose curve at least 0.9, where 1 is the maximum; inactive means score below 0.9); settings: mRNA level, 48 h; actives raise or lower the signal
Outline: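 SLC22A6 transcript was measured by TaqMan qRT-PCR, normalized to three housekeeping genes, after 48 h duplicate exposure of HepaRG cells (100 uM top, half-log steps, 0.5% DMSO); bidirectional fit against vehicle.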

[18] = read-out: solute carrier (SLC10A1), SLC10A1 (gene 6554); assay: LTEA_HepaRG_SLC10A1: Life Technologies and Expression Analysis (LTEA) Assay for solute carrier (SLC10A1) using HepaRG (AID 2283657; active means hit-call score of the fitted dose curve at least 0.9, where 1 is the maximum; inactive means score below 0.9); settings: mRNA level, 48 h; actives raise or lower the signal
Outline: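 Cryopreserved HepaRG cells are thawed, plated and cultured 48 h; medium is then switched to serum-free induction medium and chemicals added (8 points, max 100 uM, 0.5% DMSO). After 48 h, RNA is isolated and SLC10A1 quantified by qRT-PCR.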

Measured: AC50

OC[C@@H](O)[C@@H](O)[C@H](O)[C@H](O)CO
inactive: [1] | [2] | [3] | [4] | [5] | [6] | [7] | [8] | [9] | [10]

CC1(C)CC(N=C=O)CC(C)(CN=C=O)C1 (stereo not given)
inactive: [1] | [2] | [11] | [3] | [4] | [6] | [12] | [7] | [8] | [13] | [9] | [14] | [10]

CC1(C)NC(=O)NC1=O
inactive: [1] | [3] | [4] | [7] | [9] | [14] | [10]

Cc1cccc(C)c1O
inactive: [1] | [2] | [15] | [3] | [6] | [16] | [8] | [13] | [9] | [14] | [10]

CCCCCCCCCCCC(=O)OC
inactive: [1] | [2] | [11] | [5] | [7] | [8] | [13] | [9] | [14] | [10]

Nc1ccccc1N
active: [1] 46.3 µM | [3] 49.4 µM | [5] 10.5 µM | [14] 10.9 µM
inactive: [2] | [4] | [12] | [7] | [8] | [13] | [10]

NCC1(Cc2noc(=O)[nH]2)CCCCC1
inactive: [1] | [2] | [3] | [7] | [8] | [13] | [9] | [14] | [10]

O=C(O)CCCCC(=O)O
inactive: [1] | [3] | [4] | [5] | [6] | [12] | [7] | [8] | [13] | [9] | [14] | [10]

CCOC(=O)C(C)(C)Oc1ccc(Cl)cc1
inactive: [1] | [15] | [5] | [6] | [12] | [8] | [13] | [9] | [10]
active: [2] 63.8 µM | [7] 69.7 µM | [14] 65.3 µM

CCCCCCCCCCCCCCCCCC(=O)O
inactive: [1] | [2] | [3] | [4] | [6] | [16] | [7] | [8] | [9] | [14]

NCCO
inactive: [1] | [2] | [11] | [3] | [5] | [6] | [12] | [16] | [7] | [8] | [13] | [14] | [10]

NS(=O)(=O)c1cc2c(cc1Cl)NCNS2(=O)=O
inactive: [1] | [2] | [11] | [3] | [4] | [6] | [7] | [8] | [13] | [9] | [14] | [10]

Nc1nc(N)c2nc(CNc3ccc(C(=O)N[C@@H](CCC(=O)O)C(=O)O)cc3)cnc2n1
inactive: [1] | [15] | [3] | [4] | [5] | [6] | [16] | [8] | [13] | [14] | [10]

CC(=O)C(C)=CC1C(C)=CCCC1(C)C (stereo not given)
inactive: [2] | [15] | [11] | [4] | [6] | [12] | [16] | [7] | [8] | [13] | [14] | [10]

COc1ccc2c(c1)c(CC(=O)O)c(C)n2C(=O)c1ccc(Cl)cc1
inactive: [2] | [15] | [11] | [4] | [5] | [6] | [16] | [7] | [8] | [13] | [9] | [14] | [10]

c1cc(-c2ccncc2)ccn1
inactive: [1] | [3] | [4] | [5] | [6] | [16] | [8] | [13] | [9] | [10]

Oc1ccc2ccccc2c1N=Nc1ccccc1
inactive: [4] | [12] | [16] | [7] | [8] | [13] | [17] | [14] | [10]
active: [1] 43.7 µM | [2] 17.3 µM | [11] 43.8 µM | [3] 9.73 µM | [9] 51.7 µM | [18] 4.88 µM

Cc1cc(=O)[nH]c(=S)[nH]1
inactive: [1] | [2] | [3] | [4] | [6] | [16] | [7] | [8] | [13] | [9] | [14] | [10]

COc1ccc(S(=O)(=O)N2C(=O)[C@@](c3ccccc3OC)(N3C[C@H](O)C[C@H]3C(=O)N(C)C)c3cc(Cl)ccc32)c(OC)c1
inactive: [1] | [2] | [15] | [3] | [5] | [6] | [16] | [7] | [8] | [13] | [14] | [10]

CCCCCCCCCCCCCO
inactive: [1] | [2] | [3] | [4] | [6] | [7] | [8] | [13] | [14] | [10]

Cc1oc(-c2ccccc2)nc1CCOc1cccc2c1ccn2CCC(=O)O
inactive: [1] | [2] | [11] | [3] | [4] | [5] | [6] | [16] | [8] | [13] | [9] | [14] | [10]

Oc1ccc2c(c1)OC[C@@H](N1CCC(O)(c3ccc(F)cc3)CC1)[C@H]2O
inactive: [1] | [11] | [3] | [4] | [6] | [12] | [7] | [8] | [13] | [9] | [14] | [10]

CCOC(=O)CCC(=O)OCC
inactive: [1] | [2] | [3] | [4] | [6] | [7] | [8] | [13] | [9] | [14] | [10]

CCCCOC(=O)CCCCCCCCC(=O)OCCCC
inactive: [1] | [15] | [3] | [4] | [5] | [12] | [7] | [8] | [13] | [9] | [14] | [10]

C=CCc1ccc(O)c(OC)c1
inactive: [1] | [2] | [3] | [4] | [5] | [6] | [12] | [7] | [8] | [13] | [9] | [14]

O=C(N[C@@H](Cc1ccccc1)[C@@H](O)C(=O)N1C[C@@H](O)[C@@H](O)C1)c1cc2cc(Cl)ccc2[nH]1
inactive: [1] | [2] | [3] | [4] | [6] | [16] | [7] | [8] | [13] | [9] | [14] | [10]

CC(=O)OCCOCCOCCOC(C)=O
inactive: [1] | [2] | [11] | [3] | [4] | [6] | [16] | [7] | [13] | [9] | [14]

CCCCCCCCCCCCCCCC
inactive: [1] | [2] | [11] | [3] | [4] | [5] | [7] | [8] | [13] | [9] | [14] | [10]
